Measurements published in PubChem BioAssay (Tox21).
Several values for one entry are separate records, joined by “and”; a condition that tells them apart may be missing. Equal entries are not always repeated. Inconclusive results are not listed. A call without a number means that no potency is given here. A structure can be active in one record and inactive in another. Activity calls are given as the source filed them. Calls follow the shape of the dose curve; as a rule, active = well fitted cell-killing curve with a large enough effect in the repeat runs; inconclusive = weak or mixed curves; inactive = no such curve, though single readings can be large or run the other way.
Potency is read from the fitted curve at half-maximal effect.

Experiment: qHTS assay for identifying genotoxic compounds that show differential cytotoxicity against isogenic chicken DT40 cell lines with known DNA damage response pathways - Rad54/Ku70 mutant cell line (AID 743015); also: nearly all actives have a fitted effect of over 60% in size
Conditions: DT40 Rad54/Ku70 mutant viability, CellTiter-Glo, 40 h; series mostly up to 66.8 µM
Text: National Center for Advancing Translational Sciences [NCATS]
NIH Chemical Genomics Center [NCGC]
U.S. Environmental Protection Agency [EPA]
National Institutes of Environmental Health Sciences [NIEHS]
National Toxicology Program [NTP]
U.S. Food and Drug Administration [FDA]
DNA repair pathways play a critical role in cellular homeostasis by repairing DNA damage induced by endogenous processes and xenobiotics. Isogenic chicken DT40 cell lines deficient in different DNA repair pathways can be used to identify genotoxic compounds and aid in characterizing the nature of the DNA damage induced. Two DNA repair-deficient cell lines with disrupted genes, Rad54/Ku70 or Rev3, were used to screen the Tox21 10K compound library. Possible genotoxicity was based on the presence of a significant increase in cytotoxicity in one or more of the DNA repair-deficient cell lines compared to that observed in the parental DNA repair-proficient cell line. CellTiter Glo viability assay (Promega, Madison, WI) was used to measure cell viability in these cells after compound treatment. This assay includes the data from the Rad54/Ku70 mutant cell line.
Tox21 Assay Protocol Summary:
300 DT40 mutant cells in 5 uL/well were dispensed into white, solid-bottom 1536-well plates using a Multidrop Combi (ThermoFisher Scientific, Waltham, MA) dispenser. After the assay plates were incubated at 37 C/5% CO2 for approximately 0.5 hour, 23 nL of compounds dissolved in DMSO, positive controls or DMSO only was transferred into the assay plate by a pintool work station (Kalypsys, San Diego, CA). The assay plates were incubated at 37 C/5% CO2 for 40 hours. After 5 uL per well of CellTiter-Glo reagent was added into each well of the assay plates, the plates were incubated for 30 min at room temperature and the luminescence intensity of the plates was measured using a ViewLux (PerkinElmer, Shelton, CT) plate reader.
For `C=C[C@@]1(C)CC(=O)[C@]2(O)[C@@]3(C)[C@@H](O)CCC(C)(C)[C@@H]3[C@H](O)[C@H](OC(C)=O)[C@@]2(C)O1`, the Potency was 23.7 µM (active) and 24.3 µM (active).
For `CN(C)/N=N/c1nc[nH]c1C(N)=O`, the Potency was 62 µM (active).
With `Clc1ccc(Sc2cc(Cl)c(Cl)cc2Cl)cc1` the Potency was “inactive”.
In the case of `CN(C)CCCN1c2ccccc2Sc2ccc(Cl)cc21`, the Potency is reported as 11.9 µM (active) and 19.3 µM (active).
With `CCCOCCO` the Potency was “inactive”.
With `CC(=O)[C@H]1CC[C@H]2[C@@H]3CC=C4C[C@@H](O)CC[C@]4(C)[C@H]3CC[C@]12C` the Potency was “inactive”.
For `C[C@]12CC[C@@H]3c4ccc(O)cc4CC[C@H]3[C@@H]1CC[C@@H]2O`, the Potency was 26.6 µM (active) and 54.5 µM (active).
In the case of `CC(C)(C)c1cccc(C(C)(C)C)c1O`, the Potency is reported as “inactive”.
With `C=CCCCCCCCCCC` the Potency was “inactive”.
In the case of `CCC(=O)O[C@H]1[C@H](O[C@@H]2[C@@H](C)[C@H](O[C@H]3C[C@@](C)(OC)[C@@H](O)[C@H](C)O3)[C@@H](C)C(=O)O[C@H](CC)[C@@](C)(O)[C@H](O)[C@@H](C)C(=O)[C@H](C)C[C@@]2(C)O)O[C@H](C)C[C@@H]1N(C)C`, the Potency is reported as “inactive and 36.1 µM (active)”.
With `Nc1cc([N+](=O)[O-])ccc1C(=O)O` the Potency was “inactive”.
In the case of `CCCN1C=CN(C)C1`, the Potency is reported as “inactive”.
For `CCCCCC1C(=O)CCC1CC(=O)OC` (stereo not given), the Potency was “inactive”.
In the case of `CC(=O)OC(C)C`, the Potency is reported as “inactive”.
For `Oc1c(Cl)ccc(Cl)c1Cl`, the Potency was “inactive”.
With `[O-]/[N+](=N\O)c1ccccc1` the Potency was “inactive”.
For `CCCCCCOCCOCCO`, the Potency was “inactive”.
In the case of `Nc1ccc(N)c(Cl)c1`, the Potency is reported as “inactive”.
In the case of `c1ccc2c(c1)ccc1cc3c(ccc4ccccc43)cc12`, the Potency is reported as “inactive”.
In the case of `COCCOCCOCCO`, the Potency is reported as “inactive”.
In the case of `Cc1cccc(Nc2ccccc2C(=O)O)c1C`, the Potency is reported as “inactive and 61.1 µM (active)”.
With `Cc1ccc([N+](=O)[O-])c(C)c1` the Potency was “inactive”.
In the case of `Cc1ccc(N)c([N+](=O)[O-])c1`, the Potency is reported as “inactive”.
With `CCO[Si](CCCNC(N)=O)(OCC)OCC` the Potency was “inactive”.
In the case of `O=Cc1ccccc1C=O`, the Potency is reported as 11.9 µM (active) and 2.43 µM (active).
With `C[C@]12C=CC(=O)C=C1CC[C@H]1[C@@H]3C[C@@H](O)[C@](O)(C(=O)CO)[C@@]3(C)C[C@H](O)[C@@]12F` the Potency was 48.6 µM (active).
With `C[N+](C)(C)CCO` the Potency was “inactive”.
With `c1ccc2c(c1)[nH]c1ccccc12` the Potency was “inactive”.
For `C=CCNCC=C`, the Potency was “inactive”.
In the case of `C[C@]12CC[C@@H]3c4ccc(O)cc4CC[C@H]3[C@@H]1CC[C@H]2O`, the Potency is reported as 27.8 µM (active) and 54.5 µM (active).
For `CC/C=C\C/C=C\C/C=C\CCCCCCCC(=O)O`, the Potency was “inactive and 60.6 µM (active)”.
For `O=C(O)CCCCCCCCCCCC(=O)O`, the Potency was “inactive”.
For `CC(=O)Nc1ccc2c(c1)Cc1cc(NC(C)=O)ccc1-2`, the Potency was “inactive”.
For `C=C[C@H]1CN2CC[C@H]1C[C@H]2[C@H](O)c1ccnc2ccc(OC)cc12`, the Potency was 26.6 µM (active) and 13.3 µM (active) and 27.3 µM (active).
In the case of `c1ccc2c(c1)ccc1ncccc12`, the Potency is reported as “inactive”.
In the case of `COc1ccc2nc(N)sc2c1`, the Potency is reported as “inactive”.
For `CC1(C)O[C@@H]2C[C@H]3[C@@H]4C[C@H](F)C5=CC(=O)C=C[C@]5(C)[C@@]4(F)[C@@H](O)C[C@]3(C)[C@]2(C(=O)CO)O1`, the Potency was “inactive”.
With `O=C(O)CCCC(=O)O` the Potency was “inactive”.
With `CC/C(=C(/CC)c1ccc(O)cc1)c1ccc(O)cc1` the Potency was 26.6 µM (active) and 27.3 µM (active).
With `CCCCCCCC/C=C\CCCCCCCC(=O)O` the Potency was “inactive”.
